# Tests used:
# Conditions in all cases: concentration: 1 μM, replicates: in singlicate; n = 1
# TIE2 = test system: T1, TIE2
# T1 construct: gene TEK
# TLK1 = test system: TLK1
# TLK2 = test system: TLK2
# TNIK = test system: TNIK
# TNK1 = test system: TNK1
# TNK2 = test system: TNK2
# TNNI3K = test system: TNNI3K
# TRKA = test system: T2, TRKA
# T2 construct: gene NTRK1
# TRKB = test system: TRKB
# TRKC = test system: T3, TRKC
# T3 construct: gene NTRK3
# TRPM6 = test system: TRPM6
# TSSK1B = test system: TSSK1B
# TSSK3 = test system: TSSK3
# TTK = test system: TTK
# TXK = test system: TXK
# [1] = test system: TYK2(JH1domain-catalytic)
# [2] = test system: TYK2(JH2domain-pseudokinase)
# TYRO3 = test system: TYRO3
# ULK1 = test system: ULK1
# ULK2 = test system: ULK2
# 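Note: KINOMEscan kinase panel screen.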
SMILES,%Inh (TIE2) [%],%Inh (TLK1) [%],%Inh (TLK2) [%],%Inh (TNIK) [%],%Inh (TNK1) [%],%Inh (TNK2) [%],%Inh (TNNI3K) [%],%Inh (TRKA) [%],%Inh (TRKB) [%],%Inh (TRKC) [%],%Inh (TRPM6) [%],%Inh (TSSK1B) [%],%Inh (TSSK3) [%],%Inh (TTK) [%],%Inh (TXK) [%],%Inh [1] [%],%Inh [2] [%],%Inh (TYRO3) [%],%Inh (ULK1) [%],%Inh (ULK2) [%]
O=c1cc(N2CCOCC2)nc2n(Cc3ccc(F)c(Cl)c3)ccn12 [GSK2297099],0,11,22,0,0,10,0,0,0,0,36,0,9,0,0,0,15,0,16,0
CCc1nc(-c2cccc(C)c2)c(-c2ccncc2)s1,12,24,0,59,2,0,0,11,0,0,0,0,0,0,0,0,25,0,0,0
Cc1nc(N(C)[C@H]2CN(C(=O)CC#N)CC[C@H]2C)c2cc[nH]c2n1,3,3,7,0,3,11,0,17,0,0,0,0,0,19,8,15,0,18,0,8
Cc1ccc(-c2ccc3c(ccc4sc5c(c43)NC[C@@H](C)N=C5N(C)C)n2)cn1,0,0,0,2,34,0,0,0,0,0,0,0,0,0,0,0,0,0,0,0
COC(=O)c1c(-c2ccccc2)c2cc(Br)ccc2c(=O)n1Cc1ccc(S(C)(=O)=O)cc1,3,14,0,0,0,1,0,0,0,24,2,0,0,31,12,7,15,1,0,13
COc1cc(Nc2nccc(N3CCC(NC(=O)C(C)c4ccc(Cl)cc4)C3)n2)cc(OC)c1OC (stereo not drawn) [GSK1379757],0,0,0,0,0,6,0,63,0,43,0,0,19,0,0,38,31,0,0,0
COc1cc2nccc(Nc3cccc(Oc4ccccc4)c3)c2cc1OC.Cl [GW284543],12,0,0,0,0,12,10,34,5,2,11,11,13,0,3,5,0,0,6,15
COc1ccc(-c2cc3c(C)nc(N)nc3n([C@H]3CC[C@H](OCCO)CC3)c2=O)cn1,0,14,0,0,34,0,1,0,0,0,0,2,0,0,2,0,0,0,0,0
CN1C(=O)C(Nc2cc(Cl)c(O)c(Cl)c2)=C(c2ccc(Cl)cc2)C1=O [SB-404321],0,0,0,0,22,0,0,52,36,10,0,0,22,0,0,0,13,0,0,0
CCCNC(=O)Nc1ccc(Oc2ncnc3ccn(C)c23)cc1,7,3,0,18,0,0,0,0,0,13,0,0,0,0,0,13,22,0,14,10
O=C(Nc1ccc2c(c1)OCO2)NC1CCN(c2ccnc(NCc3ccc(F)cc3)n2)CC1 [GSK1379859],0,0,0,0,0,7,1,0,15,6,47,0,12,0,0,0,0,0,12,0
CC(C)(C)c1ccc(C(=O)Nc2cn3cc(-c4ccccc4)ccc3n2)cc1,0,8,0,18,0,6,6,0,7,3,0,0,8,0,9,0,6,5,0,49
CCC(=O)c1c(-c2ccccc2)c2cc(Cl)ccc2c(=O)n1Cc1cc(C(=O)NC2CC2)n(C)n1,0,8,0,0,0,0,0,0,0,7,0,0,0,15,24,8,1,0,0,6
O=C(NCCNc1ccnc(Nc2ccc(F)cc2)n1)Nc1ccc2c(c1)OCO2 [GSK1379882],0,22,20,0,0,9,0,4,0,17,26,0,24,15,100,21,28,0,0,0
OCCCNc1nccc(-c2c(-c3cccc(C(F)(F)F)c3)nn3cc(C(F)(F)F)ccc23)n1 [GW630813],0,6,0,3,0,0,0,0,7,3,0,0,6,0,0,14,13,0,0,0
Nc1nc(-c2ccccc2F)c(-c2ccnc3ccccc23)s1 [GW560459],3,0,0,65,0,3,94.1,0,26,31,32,14,10,20,0,7,32,0,0,0
O=C1NC(=O)C(c2ccccc2)=C1Nc1cccc(O)c1 [SB-390534],13,26,98.4,16,5,0,4,0,0,37,0,0,0,0,14,14,0,0,0,12
Nc1nccc2scc(-c3ccc4c(c3)CCN4C(=O)Cc3ccccc3)c12 [GSK2576924],13,22,3,0,0,0,0,49,0,0,13,0,14,0,4,14,0,0,2,0
Nc1ncnc2c1ncn2-c1ccc(Cl)cc1 [AH2635],0,0,0,0,0,0,0,14,0,16,44,0,16,0,5,25,39,0,0,0
Cc1nn2c(=O)cc(N3CCOCC3)nc2n1Cc1cccc(Cl)c1Cl [GSK2342769],0,0,0,0,0,16,5,0,0,4,0,0,6,0,13,10,4,0,17,0
Cc1ccccc1COc1cc(-n2cnc3cc(Cl)ccc32)sc1C(N)=O [GW813349],0,0,0,30,12,0,0,0,0,5,0,3,0,2,9,5,5,5,0,0

# Source: publication PMC5540273 (PLoS ONE, 2017)
